Laboratory results: PubChem BioAssay (NCATS)
Inconclusive results are not listed. A number with no mark means an inactive call. Activity calls are given as the source filed them. Calls come from the whole dose curve; as a rule, active = well fitted inhibition curve with a large enough effect; inconclusive = small, poorly fitted or top-dose-only effect; inactive = no such curve, though single readings can be large or run the other way.

Each molecule was assayed against Retinal dehydrogenase 2 (Homo sapiens) (UniProt O94788) (assay: qHTS for Inhibitors of the Aldehyde Dehydrogenase Family (ALDH1A2) Confirmation screens (AID 2061314; note: nearly all actives have a fitted effect of over 65% in size; note: potency is the fitted concentration of half-maximal effect; for activity, negative = inhibition: % is set by controls: 0 for no effect and ±100 for the full control effect)). Details: ALDH1A2 enzyme inhibition qHTS confirmation; series mostly up to 45.9 µM; activity, negative = inhibition: at the top concentration.

| Structure (SMILES) | activity, negative = inhibition [%] | Potency |
| --- | --- | --- |
| Cc1cc(F)ccc1[C@H]1C[C@@H](N2CCN3C(=O)CC[C@H]3C2)CCN1C(=O)N(C)[C@H](C)c1cc(C(F)(F)F)cc(C(F)(F)F)c1 | -10 | – |
| Clc1cccc(-c2ccc(C3Nc4cccc5cccc(c45)N3)o2)c1 | – | 11.3 µM (active) |
| O=S(=O)(Nc1cc(O)cc2cccnc12)c1ccc(Br)s1 | – | 0.634 µM (active) |
| CN[C@@H]1[C@H](O[C@H]2[C@H](O[C@@H]3[C@@H](O)[C@H](O)[C@@H](N=C(N)N)[C@H](O)[C@H]3N=C(N)N)O[C@@H](C)[C@]2(O)C=O)O[C@@H](CO)[C@H](O)[C@H]1O | 0.786 | – |
| CCn1cc2nc(SCc3cccc(C)c3)n(CCc3ccccc3)c(=O)c2n1 | – | 3.24 µM (active) |
| O=C(C1CCN(Cc2ccccc2-c2ccccc2F)CC1)N1CCC(Cc2ccccc2)CC1 | -9.01 | – |

Each molecule was assayed against Retinaldehyde dehydrogenase 3 (Homo sapiens) (UniProt P47895) (assay: qHTS for Inhibitors of the Aldehyde Dehydrogenase Family (ALDH1A3) Primary screen (AID 2061315;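 note: plate controls were DMSO vehicle for no effect and reference inhibitor for full effect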)). Details: ALDH inhibition qHTS; series mostly up to 56 µM; activity change, negative = inhibition: at the top concentration.

| Structure (SMILES) | activity change, negative = inhibition | Potency |
| --- | --- | --- |
| COc1cccc(Nc2nc(C#N)nc(NC3CCCC3)n2)c1 | -2.54% | – |
| S=C(Nc1cc(Cl)ccn1)N1CCN(c2ccc(Cl)c(Cl)c2)CC1 | -1.55% | – |
| Cc1cc(F)ccc1[C@H]1C[C@@H](N2CCN3C(=O)CC[C@H]3C2)CCN1C(=O)N(C)[C@H](C)c1cc(C(F)(F)F)cc(C(F)(F)F)c1 | -12.6% | – |
| Cc1ccc(CNc2ccc(N3CCN(C)CC3)cc2)cc1 | -18.5% | – |
| FC(F)(F)c1ccc(-c2nc(-c3nnc4n3CCCCC4)c(C(F)(F)F)o2)cc1 | 6.54% | – |
| O=C([C@H](Cc1ccc(O[S+](=O)([O-])c2cccc3cccnc23)cc1)N[S+](=O)([O-])c1ccccn1)N1CCN(c2ccccc2)CC1 | 10.6% | – |
| CN1CCN(c2cccc(Nc3nn4c(=O)c5ccc(F)cc5nc4s3)c2)CC1 | 0.111% | – |
| N[C@@H](CC(=O)O)C(=O)Nc1ccc(Cl)cc1C(=O)c1ccc[nH]1 | 5.59% | – |
| COc1ccc(C2Nc3ccccc3C(=O)N2Cc2ccccc2)cc1COc1cccc(Cl)c1 (centres undefined) | -3.17% | – |
| Cc1cc2c(s1)c1cnn(Cc3ccc(-n4cncn4)cc3)c(=O)c1n2C | -1.67% | – |
| O=C(Nc1ccc2ccccc2c1)Nc1nnc(Br)s1 | 21.7% | – |
| C[C@H](N)C(=O)Nc1cccc(-c2nn3c(=O)cc(N4CCNCC4)nc3s2)c1 | -5.15% | – |
| CN[C@@H]1[C@H](O[C@H]2[C@H](O[C@@H]3[C@@H](O)[C@H](O)[C@@H](N=C(N)N)[C@H](O)[C@H]3N=C(N)N)O[C@@H](C)[C@]2(O)C=O)O[C@@H](CO)[C@H](O)[C@H]1O | -8.07% [at 28 µM] | – |
| COc1ccc(C(=O)N(Cc2ccccc2)Cc2ccc(OC)c(COc3ccc(NC(C)=O)cc3)c2)c(O)c1 | -4.19% | – |
| Cc1cc(N[S+](=O)([O-])c2cc3c(cc2Cl)NC(=O)CO3)ccc1Cl | 26.7% | – |
| N#Cc1nc(Nc2cccc(F)c2)nc(NC2CCCC2)n1 | 9.52% | – |
| COc1ccc(-n2cnc3cc(C(=O)N4CCCCC4)ccc32)cc1 | – | inactive |
| O=S(=O)(NCCCCCCNS(=O)(=O)c1c(F)cccc1F)c1ccc2c(c1)OCCO2 | 11.5% | – |
| Cc1nc(C2=NC(c3ccccc3Cl)C3=C(CCCC3=O)N2)cs1 (centres undefined) | 33.4% | – |
| CC(C)(C)OC(=O)N1CCN(c2ccc(NCc3coc(-c4ccc(C#N)cc4)c3)cc2)CC1 | -22.5% | – |
| Cn1nnnc1Sc1ncnc2scc(-c3cccc(Br)c3)c12 | 13.9% | – |
| FC(F)(F)c1cnc(N2CCN(C(=S)Nc3cc(Cl)ccn3)CC2)c(Cl)c1 | -12.5% | – |
| Cc1ccc(NC(=O)CN2C(=O)N/C(=C\c3cccn3-c3ccc(P(=O)(O)O)cc3)C2=O)cc1 | 3.97% | – |
| COc1ccccc1-c1no[n+]([O-])c1C#N | 3.95% | – |
| CNC(=O)c1cc(Oc2ccc3nc(N[C@@H]4CCCC[C@H]4O)sc3c2)ccn1 | 11.4% | – |
| COc1ccc(C2Nc3ccccc3C(=O)N2Cc2ccc(C(C)(C)C)cc2)cc1COc1ccc(NC(C)=O)cc1 (centres undefined) | -0.468% | – |
| CC(=O)Nc1sc2c(c1-c1ccc(C(F)(F)F)cc1)CCNC2 | 6.56% | – |

The molecules below were run against Aldehyde dehydrogenase 1A1 (Homo sapiens) (UniProt P00352) (assay: qHTS for Inhibitors of the Aldehyde Dehydrogenase Family (ALDH1A1) Confirmatory screens (AID 2061316; note: nearly all actives have a fitted effect of over 65% in size; note: potency is the fitted concentration of half-maximal effect; for activity change, negative = inhibition: % is set by controls: 0 for no effect and ±100 for the full control effect)). Details: ALDH inhibition qHTS; series mostly up to 47.3 µM; activity change, negative = inhibition: at the top concentration.

| Structure (SMILES) | activity change, negative = inhibition [%] | Potency | outcome |
| --- | --- | --- | --- |
| COc1cccc(Nc2nc(C#N)nc(NC3CCCC3)n2)c1 | -6.37 | – | – |
| S=C(Nc1cc(Cl)ccn1)N1CCN(c2ccc(Cl)c(Cl)c2)CC1 | – | 4 µM (active) | – |
| Cc1cc(F)ccc1[C@H]1C[C@@H](N2CCN3C(=O)CC[C@H]3C2)CCN1C(=O)N(C)[C@H](C)c1cc(C(F)(F)F)cc(C(F)(F)F)c1 | – | – | inactive |
| Cc1ccc(CNc2ccc(N3CCN(C)CC3)cc2)cc1 | -12 | – | – |
| COc1ccc(-c2cncc(NC(=O)c3cccs3)c2)cc1OC | -19.2 | – | – |
| N[C@@H](CC(=O)O)C(=O)Nc1ccc(Cl)cc1C(=O)c1ccc[nH]1 | – | – | inactive |
| CC(C)(C)OC(=O)N1CCN(c2ccc(NCc3ccc(-c4ccc(C(C)(C)C)cc4)o3)cc2)CC1 | – | 10.1 µM (active) | – |
| CC(C)N1CCc2c(sc(NC(=O)C(F)(F)F)c2-c2nc3ccccc3s2)C1 | – | 5.65 µM (active) | – |
| COc1ccc(C2Nc3ccccc3C(=O)N2Cc2ccccc2)cc1COc1cccc(Cl)c1 (centres undefined) | – | – | inactive |
| Cc1cc2c(s1)c1cnn(Cc3ccc(-n4cncn4)cc3)c(=O)c1n2C | – | 11.3 µM (active) | – |
| CN[C@@H]1[C@H](O[C@H]2[C@H](O[C@@H]3[C@@H](O)[C@H](O)[C@@H](N=C(N)N)[C@H](O)[C@H]3N=C(N)N)O[C@@H](C)[C@]2(O)C=O)O[C@@H](CO)[C@H](O)[C@H]1O | -21.4 | – | – |
| Cc1cc(N[S+](=O)([O-])c2cc3c(cc2Cl)NC(=O)CO3)ccc1Cl | -37.3 | – | – |
| COc1ccc(-n2cnc3cc(C(=O)N4CCCCC4)ccc32)cc1 | -26 | – | – |
| O=S(=O)(NCCCCCCNS(=O)(=O)c1c(F)cccc1F)c1ccc2c(c1)OCCO2 | – | 8.96 µM (active) | – |
| CC(C)(C)OC(=O)N1CCN(c2ccc(NCc3coc(-c4ccc(C#N)cc4)c3)cc2)CC1 | – | 3.57 µM (active) | – |
| Cn1nnnc1Sc1ncnc2scc(-c3cccc(Br)c3)c12 | – | – | inactive |
| FC(F)(F)c1cnc(N2CCN(C(=S)Nc3cc(Cl)ccn3)CC2)c(Cl)c1 | – | 2.52 µM (active) | – |
| Cc1ccc(NC(=O)CN2C(=O)N/C(=C\c3cccn3-c3ccc(P(=O)(O)O)cc3)C2=O)cc1 | – | – | inactive |
| CC(=O)N1CCN(c2ccc(NCc3ccc(-c4cccc(Cl)c4)o3)cc2)CC1 | – | 6.34 µM (active) | – |
| COc1ccccc1-c1no[n+]([O-])c1C#N | -15.8 | – | – |
| CC(=O)Nc1sc2c(c1-c1ccc(C(F)(F)F)cc1)CCNC2 | – | – | inactive |
